Measured values taken from PubChem BioAssay (NCI).
The panel holds about 83,000 compounds, 20% with a hit somewhere; the sample as a whole holds those more often.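 How to read the values: 0–100, growth inhibition (40 = 60% inhibited); 0, no net growth; -100 to 0, cell death (-40 = 40% of starting cells died; -100 = all dead).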 A number with no mark means an inactive call. Active and inactive are the calls of the source. How the source made its calls: active means growth percent below 10; inactive means the rest.

How the values were obtained:
Assay in all cases: NCI-60 one-dose screen, 48 h (100 = growth as untreated, 0 = no growth, -100 = all killed)
Conditions in all cases: 10 µM unless noted
HCT-15 colon = test system: HCT-15 colon
HT29 colon = test system: HT29 colon
SNB-75 CNS = test system: SNB-75 CNS
SNB-19 CNS = test system: SNB-19 CNS
U251 CNS = test system: U251 CNS
PC-3 prostate = test system: PC-3 prostate
SK-MEL-5 melanoma = test system: SK-MEL-5 melanoma
UACC-62 melanoma = test system: UACC-62 melanoma
LOX IMVI melanoma = test system: LOX IMVI melanoma
SK-MEL-28 melanoma = test system: SK-MEL-28 melanoma

| SMILES | growth (HCT-15 colon) | growth (HT29 colon) | growth (SNB-75 CNS) | growth (SNB-19 CNS) | growth (U251 CNS) | growth (PC-3 prostate) | growth (SK-MEL-5 melanoma) | growth (UACC-62 melanoma) | growth (LOX IMVI melanoma) | growth (SK-MEL-28 melanoma) |
| --- | --- | --- | --- | --- | --- | --- | --- | --- | --- | --- |
| CCCCCc1ccc(S(=O)(=O)Nc2ccc3nc(N)oc3c2)cc1 | 82.5% | 89.4% | 40.7% | 66.3% | 71.5% | 57.2% | 4.66% (active) | 43.7% | 36.3% | 74.7% |
| C=C(C)[C@@H]1CC[C@]2(CO)CC[C@]3(C)[C@H](CC[C@@H]4[C@@](C)(CCCN)[C@H](C(=C)C)CC[C@]43C)[C@@H]12 | -81.7% (active) | -54.4% (active) | -91.9% (active) | 1.21% (active) | -88.6% (active) | 0.447% (active) | -87.5% (active) | -88.6% (active) | -97.8% (active) | -98.3% (active) |
| COc1ccc2c(O)c(/C=C3\N=Nc4ncccc43)oc2c1C[C@@H]1CCNC[C@H]1F | -1.3% (active) | 5.21% (active) | -57.3% (active) | 1.93% (active) | -84.7% (active) | -29.1% (active) | 5.56% (active) | -33.2% (active) | -93% (active) | 5.44% (active) |
| COc1ccc(C2[C@@H](c3ccccc3)C(=O)N2c2cc(OC)c(OC)c(OC)c2)cc1F (stereo not given in full) | 8.76% (active) | -19.2% (active) | 66.2% | 30.6% | 7.17% (active) | 23.8% | -15.6% (active) | 15.1% | 19% | 63.6% |
| C=CCN=c1sc(-c2ccc3ccccc3c2)cn1NC(=O)c1cc2ccc1CCc1ccc(cc1)CC2 | 49.5% | 30.1% | 53.3% | 66.8% | 53.9% | 37.8% | -10.1% (active) | 52.7% | 59.9% | 72.2% |
| O=C(CN1C(=O)S/C(=C\C(Cl)=C\c2ccccc2)C1=O)NC1CCS(=O)(=O)C1 (stereo not given) | 15.7% | 53.5% | 57.8% | 86.8% | 81.6% | 80.9% | 84.5% | 72.1% | 14.2% | 74.9% |
| CCOC(=O)c1[nH]cc2c1CCc1sc(Nc3ccccn3)nc1-2 | 67.2% | 77% | 82.2% | 85.2% | 69% | 56.7% | 63.5% | 86.5% | 81.7% | 103% |
| COc1ccc(Nc2ncc(C#N)c(NCCCNC(=O)C3CCC3)n2)cc1 | 49.7% | 61.9% | 58.1% | 68.9% | 60.1% | 71.9% | 92% | 78.1% | 32.6% | 103% |
| O=C(CSc1nnnn1-c1ccccc1)Nc1ccc(Oc2ccccc2)cc1 | 97.4% | 108% | 101% | 98.8% | 101% | 96.1% | 103% | 82.3% | 104% | 100% |
| COc1cc(-c2nccc3[nH]c(-c4cccc5[nH]ccc45)nc23)cc(OC)c1OC | 17.6% | -3.78% (active) | 73.6% | 49.1% | 13.6% | 11.8% | -45.8% (active) | 51.4% | 20.6% | 76.9% |
| C=C1C(=O)O[C@H]2[C@H]1CC/C(COC(=O)/C=C\C(=O)NCc1ccc(Cn3c(=O)sn(CCCCl)c3=O)cc1)=C\CC[C@@]1(C)O[C@@H]21 | 30.8% | 46.9% | 88.5% | 94.8% | 79.6% | 76.9% | 102% | 65.1% | 64.2% | 100% |
| CCn1cc(Cc2cc(C(=O)Nc3cc4cc(OC)c(OC)cc4c(C)n3)ccc2Cl)cn1 | 19.3% | 2.56% (active) | 36% | 44.7% | 48.3% | 29.2% | 13.3% | 43.8% | 5.28% (active) | 35% |
| CS(=O)(=O)Nc1cc(-c2ccc3ncnc(Nc4ccc(OCc5ccccn5)c(Cl)c4)c3c2)cnc1Cl | 25.1% | -5.91% (active) | -10.8% (active) | 24% | -27.1% (active) | 13.4% | -80.8% (active) | 4.79% (active) | -19.6% (active) | 8.34% (active) |
| COc1ccc2c(c1)C(C)Cc1c(ncnc1-n1cnc3cc(C)ccc31)N2C (stereo not given) | 13.2% | 5.82% (active) | 63.3% | 33.5% | 18.5% | 24.7% | -14.1% (active) | 36.1% | 21.9% | 64.3% |
| O=c1oc2c(cnc3ccccc32)cc1-c1cccc(Cl)c1 | 101% | 108% | 95.6% | 98.5% | 98.2% | 97.7% | 107% | 96.1% | 102% | 105% |
| COc1cc(O)c2c(=O)c3c(CC=C(C)C)cc(OC)c(O)c3oc2c1 | 29.6% | 71.4% | 5.63% (active) | 27.2% | 9.71% (active) | 73.9% | 52.9% | 17% | 40.3% | 63% |
| Cc1ccc2c(c1)sc1nc(-c3c[nH]c4ccccc34)c(Nc3ccccc3)n12 | 105% | 104% | 89.8% | 94.9% | 106% | 90.4% | 113% | 89.4% | 96.3% | 110% |
| COc1ccc(/C=C/C(c2cc(OC)c(OC)c(OC)c2)n2cncn2)cc1O (stereo not given) | 16.5% | 41% | 41% | 34.2% | 20.7% | 23.5% | 23.9% | 37.5% | 50.9% | 59.1% |
| CCN(CC)CCOc1ccc2c(-c3ccccc3)c(-c3ccc(OC)cc3)c(=O)oc2c1 | 11.4% | 17% | 82.6% | 69% | 44.4% | 65.4% | 25.9% | -15% (active) | 29.3% | 43.1% |
| CN(C)CCC(CCN(C)C)(C(=O)O)c1ccccc1 | 99.7% | 96.6% | 97.2% | 101% | 102% | 92.7% | 102% | 103% | 106% | 105% |
| O=C(O)CC(C(=O)O)/C(=C\c1ccccc1)c1ccccc1 (stereo not given) | 107% | 114% | 83.2% | 109% | 99.8% | 96.6% | 94.8% | 101% | 99.1% | 103% |
| COc1ccc(C=Nc2c(C(=O)Nc3cccc(Cl)c3C)sc3nc(C)c(C(=O)/C=C/c4ccc(OC)cc4)cc23)cc1 | 19.6% | 9.21% (active) | -11.3% (active) | 11.7% | 23.6% | 32.8% | 3.54% (active) | 7.41% (active) | 19% | 38.3% |
| CC(C)=CC(=O)N[C@H]1CC[C@]2(C)C3CC[C@]4(C)C(C(C)N(C)C)=CCC4C3CCC2[C@H]1O (stereo not given in full) | -36.5% (active) | 2.01% (active) | 65% | 100% | 51.5% | 37.7% | -76.1% (active) | -25.1% (active) | -59.1% (active) | -72.5% (active) |
| CC(C)CCC[C@@H](C)[C@H]1CC[C@H]2[C@@H]3CC=C4c5sc(Nc6cc(C(F)(F)F)cc(C(F)(F)F)c6)nc5CC[C@]4(C)[C@H]3CC[C@]12C | 101% | 110% | 95.5% | 98.6% | 96% | 92.8% | 100% | 94.5% | 96.8% | 113% |
| COc1cc(/C=C/C(=O)N2CCN(C(=O)c3cc(OC)c(OC)c(OC)c3)CC2)ccc1OCCCOc1cc2c(cc1OC)C(=O)N1CCC[C@H]1C=N2 | 43.4% | 13.5% | -48.1% (active) | 13.8% | 7.58% (active) | -43% (active) | 2.69% (active) | -90.1% (active) | 1.38% (active) | -47.3% (active) |
| COc1cccc(CNc2c3ccccc3nc3ccccc23)c1OC | 19.8% | 14.4% | 68% | 35.5% | 34.5% | 37.6% | 55.8% | 51.3% | 13% | 66.1% |
